Records with an inconclusive call do not appear. A number with no mark means an inactive call. Calls of active or inactive are those of the source. Calls come from the whole dose curve. Numbered stars: 1 amine (or outer) side, 2 acyl side, 3 side chain; on linkers, the order of the positions; unused ones are H or OH. Bridge positions count the residues as written; N and C are the ends. Square brackets hold non-standard residues; d marks the D form. Peptide text beside a SMILES is read from it. I, II: the chains in the order shown. Actinocin(9to1) = Cc1c2oc3c(C)ccc(C(=O)[*:1])c3nc-2c(C(=O)[*:2])c(N)c1=O; NMeV = CN[C@H](C(=O)O)C(C)C; Sar = CNCC(=O)O
% is set by controls: 0 for no effect and ±100 for the full control effect.

Chain of D(2) dopamine receptor (Homo sapiens) (P14416 whole entry, looked up): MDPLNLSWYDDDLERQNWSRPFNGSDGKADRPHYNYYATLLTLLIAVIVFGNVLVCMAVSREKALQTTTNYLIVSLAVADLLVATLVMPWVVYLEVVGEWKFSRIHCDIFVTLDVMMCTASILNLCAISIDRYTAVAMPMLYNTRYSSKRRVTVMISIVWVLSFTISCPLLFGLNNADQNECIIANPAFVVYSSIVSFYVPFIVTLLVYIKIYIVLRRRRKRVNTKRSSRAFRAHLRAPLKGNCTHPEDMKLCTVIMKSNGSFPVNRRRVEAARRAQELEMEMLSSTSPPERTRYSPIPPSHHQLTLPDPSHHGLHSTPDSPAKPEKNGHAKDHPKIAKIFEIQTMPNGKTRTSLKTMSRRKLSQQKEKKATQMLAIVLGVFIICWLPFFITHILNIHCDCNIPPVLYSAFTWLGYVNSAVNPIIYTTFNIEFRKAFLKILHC

The test deals with D(2) dopamine receptor (Homo sapiens) (UniProt P14416). As to the kind of experiment: Dopamine D2 receptor (DRD2) small molecule agonists, cell-based qHTS assay (AID 1963594). Note: nearly all actives have a fitted effect of over 35% in size. Particulars: HEK293-DRD2 cAMP HTRF, agonist mode, 30 min; series mostly up to 92.4 µM; activation: at the top concentration. A digest of the protocol:
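HEK293 cells stably expressing DRD2 were cultured 24 h at 37 C, then given Ro20-1724 (0.1 mM final) and compounds for 10 min at room temperature. NKH477 (200nM) was then added for 30 min. cAMP was read by HTRF.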
On the technique in general: qHTS replaces the single test concentration by a dilution series.
As to `COC(=O)c1c(Cl)c(Cl)c(C(=O)OC)c(Cl)c1Cl`, the “activation” value was 18.4%.

`c1ccc2cc3c4ccccc4c4ccccc4c3cc2c1`: the “activation” value was 0.713%.

As to `Cn1cc(S(C)=O)c(=O)c2ccc(F)cc21` (stereo unspecified), the “activation” value was -12.3% [at 42.5 µM].

On to `O=Cc1ccc(C(=O)O)cc1`, for which the “activation” value was -0.147%.

In the case of `CC(C)=CCC[C@H](C)CC=O`, the “activation” value is 0.16%.

On to `CCC(=O)OCc1ccccc1`, for which the “activation” value is -1.79%.

As for `CCCCCC(=O)O[C@]1(C(C)=O)CC[C@H]2[C@@H]3CCC4=CC(=O)CC[C@]4(C)[C@H]3CC[C@@]21C`, the Potency result is “inactive”.

With `BrC1CCC(Br)C(Br)CCC(Br)C(Br)CCC1Br` (stereo unspecified), the Potency entry is “inactive”.

For `O=[N+]([O-])c1ccc2c(c1)Cc1ccccc1-2`, the Potency result was “inactive”.

Turning to `CCC1COC(=O)O1` (stereo unspecified), the “activation” value was -5.31%.

As to `Cc1c2oc3c(C)ccc(C(=O)N[C@@H]4C(=O)N[C@H](C(C)C)C(=O)N5CCC[C@H]5C(=O)N(C)CC(=O)N(C)[C@@H](C(C)C)C(=O)O[C@@H]4C)c3nc-2c(C(=O)N[C@@H]2C(=O)N[C@H](C(C)C)C(=O)N3CCC[C@H]3C(=O)N(C)CC(=O)N(C)[C@@H](C(C)C)C(=O)O[C@@H]2C)c(N)c1=O` (I: T[dV]P[Sar][NMeV] / II: T[dV]P[Sar][NMeV]; ester I:1-I:C, II:1-II:C; linker I:N-II:N via Actinocin(9to1)), the “activation” value is 11% [at 42.5 µM].

With `O=[N+]([O-])c1ccccc1Nc1ccccc1`, the “activation” value is -0.477%.

For the compound `O=C(O[C@@H](C(=O)O)[C@@H](OC(=O)c1ccccc1)C(=O)O)c1ccccc1`, the “activation” value was 1.47%.

Take `CN(C)CCCNCCCN(C)C`: the “activation” value is 4.05%.

Regarding `CCC(=O)OC(C)c1ccccc1` (stereo unspecified), the “activation” value is -0.0824%.

On to `CC(C)CC(C)(N)C#N` (stereo unspecified), for which the “activation” value was -0.182%.
